Records with an inconclusive call do not appear. Where a call stands in place of a potency, no number is given. Active and inactive are the calls of the source. The call rests on the fitted dose curve; in most records, active means well fitted activation curve with a large enough effect; inconclusive means small, poorly fitted or top-dose-only effect; inactive means no such curve, though single readings can be large or run the other way.
target: Rap guanine nucleotide exchange factor 3 (Homo sapiens) (UniProt O95398); experiment: Confirmatory qHTS for agonist of cAMP-regulated guanine nucleotide exchange factor 3 (EPAC1) (AID 1645881); conditions: EPAC1 Rap1B BODIPY-GDP exchange fluorescence; series mostly up to 154 µM; further: nearly all actives have a fitted effect of over 75% in size;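 on activation: EPAC1 catalysed release of BODIPY-GDP from Rap1B seen as fluorescence loss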
Potency means the concentration at half of the fitted maximal effect.

Chain of Rap guanine nucleotide exchange factor 3 (Homo sapiens) (O95398 whole entry, looked up): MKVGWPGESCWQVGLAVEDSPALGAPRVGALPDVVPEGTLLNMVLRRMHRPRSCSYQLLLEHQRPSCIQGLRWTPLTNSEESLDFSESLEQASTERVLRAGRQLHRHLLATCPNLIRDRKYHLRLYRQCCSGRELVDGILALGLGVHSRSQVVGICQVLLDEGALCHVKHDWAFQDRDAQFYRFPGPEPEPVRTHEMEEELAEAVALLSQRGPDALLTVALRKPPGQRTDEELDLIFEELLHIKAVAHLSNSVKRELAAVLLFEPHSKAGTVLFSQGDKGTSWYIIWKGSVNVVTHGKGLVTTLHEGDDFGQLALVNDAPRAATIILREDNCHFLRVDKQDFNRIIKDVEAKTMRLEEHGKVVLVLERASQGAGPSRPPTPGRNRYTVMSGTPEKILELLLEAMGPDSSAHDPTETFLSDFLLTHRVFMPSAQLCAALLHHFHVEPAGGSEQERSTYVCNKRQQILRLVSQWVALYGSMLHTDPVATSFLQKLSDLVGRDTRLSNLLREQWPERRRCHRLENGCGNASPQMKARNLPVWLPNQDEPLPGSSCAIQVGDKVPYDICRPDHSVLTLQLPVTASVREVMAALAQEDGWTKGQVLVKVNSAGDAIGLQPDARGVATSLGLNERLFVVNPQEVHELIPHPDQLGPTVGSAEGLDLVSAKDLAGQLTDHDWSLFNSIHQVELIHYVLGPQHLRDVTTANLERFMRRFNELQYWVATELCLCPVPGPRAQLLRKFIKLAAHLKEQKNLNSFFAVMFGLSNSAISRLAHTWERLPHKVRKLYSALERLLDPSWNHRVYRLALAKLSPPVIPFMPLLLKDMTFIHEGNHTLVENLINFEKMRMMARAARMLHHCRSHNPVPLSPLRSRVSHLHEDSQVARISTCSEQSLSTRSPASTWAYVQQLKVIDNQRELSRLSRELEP

Which Potency does the source give for `O=C(CSc1nnc(-c2ccco2)c(-c2ccco2)n1)c1ccccc1` here?
The Potency was “inactive”.

Which Potency does the source give for `Cc1cc(C(C)(C)C)cc(C)c1COC(=O)c1cccnc1` here?
The Potency was “inactive”.

For `O=c1oc2ccccc2n1Cc1ccccc1Cl`, which Potency is on record?
The Potency was “inactive”.

Which Potency does the source give for `Cc1ccc2nc(-c3cccc(Br)c3)c(Cc3ccccn3)n2c1` here?
The Potency was “inactive”.

With `CN(CC(=O)Nc1ccc(F)cc1)C(=O)COc1ccc(C(=O)c2ccccc2)cc1` as the compound, how does the Potency read?
Its Potency is “inactive”.

`CCOC(=O)c1c(CC(C)C)csc1NC(=O)COC(=O)c1ccc(O)cc1` was tested. Which Potency did it give?
Its Potency is “inactive”.

For `O=C(O)c1ccc(COc2ccccc2/C=C2\NC(=O)N(Cc3ccc(F)cc3)C2=O)cc1`, which Potency is on record?
The Potency was “inactive”.

For `CCCCn1c(=O)[nH]c(=O)c2c1nc(-c1ccccc1F)n2Cc1ccccc1OC`, which Potency is on record?
Its Potency is “inactive”.

How did the Potency turn out when `CCN1CC=C2C(C#N)=C(N)C(C#N)(C#N)C(CCc3ccccc3)C2C1` (stereo unspecified) was run?
The Potency was 50.1 µM (active).

`O=[N+]([O-])c1ccc(C=NNc2ccc(S(=O)(=O)O)cc2)cc1` was tested. Which Potency did it give?
The Potency was “inactive”.

`CCOC(=O)c1c(C)[nH]c(C(=O)C(C)OC(=O)c2ccc(NC(=O)CC#N)cc2)c1C` (stereo unspecified) was tested. Which Potency did it give?
Its Potency is “inactive”.

For `Cc1ccc(C2CC(c3cccs3)=NN2C(=O)CSc2nc(=O)n3cc(C)ccc3n2)cc1` (stereo unspecified), which Potency is on record?
The Potency was “inactive”.

With `CC1(c2ccccc2)CC(C)(C)N2C(=O)C(=O)c3cccc1c32` (stereo unspecified) as the compound, how does the Potency read?
Its Potency is “inactive”.

For `COc1cccc(/C=C2/NC(=O)N(CC(=O)Nc3ccc(C)cc3)C2=O)c1OCc1cccc(C(=O)O)c1`, which Potency is on record?
The Potency was “inactive”.

How did the Potency turn out when `CCOC(=O)c1c(NC(=O)c2ccc(S(=O)(=O)N(C)CC3CCCO3)cc2)sc2c1CCN(C)C2` (stereo unspecified) was run?
The Potency was “inactive”.

For `CCOC(=O)Cn1nc(C)c(NC(=O)COc2ccccc2[N+](=O)[O-])c1C`, which Potency is on record?
Its Potency is “inactive”.

Source: PubChem BioAssay (NCATS)
